Compound activity: PubChem BioAssay, National Center for Advancing Translational Sciences (NCATS)
TDP1 cell noCPT: qHTS for Inhibitors of human tyrosyl-DNA phosphodiesterase 1 (TDP1): qHTS in cells in absence of CPT | DT40 Tdp1-/- hTDP1 cells, no CPT, ATP luminescence, 48 h | Potency, µM (series often up to 46.2 µM), without a hit: at the top dose activity change, negative = growth inhibition, actives largely listed as inhibitors | hit rate 15% among 420,000 | AID 686978, 2013; note: potency is the fitted concentration of half-maximal effect; nearly all actives have a fitted effect of over 55% in size
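Camptothecin absent (DMSO only). Human TDP1-complemented DT40 knockout cells, 400 cells/well, 37 °C for minimum 48 hr; ATP measured via CellTiter-Glo, 30 min dark incubation, luminescence.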
HT1080-NT tox: kills 2HG-producing HT-1080-NT fibrosarcoma cells; hit rate 1.6% among 360,000; HT-1080-NT fibrosarcoma viability, CellTiter-Glo ATP luminescence, 48 h; Potency, µM (titrated, usually from 46.1 µM), inactives show top-dose activity, negative = less viability, usual class: cytotoxic;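 note: NT is the 2HG producing partner of a matched IDH1 knockdown line; potency is the fitted concentration of half-maximal effect; 0% = DMSO-treated cells and -100% = media-only wells without cells; nearly all actives have a fitted effect of over 55% in size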
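Read-out is CellTiter-Glo luminescence after 10 minutes at room temperature, following 48 hours' compound treatment of HT-1080-NT cells (750 cells/well, RPMI, 5% FBS, 37 degrees C).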
IL1B secr inh: inflammasome signaling inhibition, IL-1 beta readout. THP-1 LPS/ATP IL-1B secretion, AlphaLISA, 16 h; hits give low values. activity change, % at 57.5 µM. hit rate 4.7% among 360,000; in the data active = activity change below about -50%; inconclusive = mostly about -30% to -49%
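THP-1 cells pretreated 1 hr with compounds (up to 57.5 uM final), then stimulated with LPS (250 ng/mL final) plus ATP (1.25 mM final); secreted IL-1B measured by AlphaLISA after 16 hr, decreased signal indicating inhibition.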
HT1080 IDH1KD tx: kills HT-1080 cells with IDH1 knockdown. HT-1080 IDH1 knockdown viability, ATP luminescence, 48 h. Potency, µM (doses to about 46.1 µM), without a hit: at the top dose activity, negative = toxicity, hits mostly cytotoxic. hit rate 2% among 360,000;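 note: potency is the fitted concentration of half-maximal effect; 0% = DMSO wells and -100% = cell-free medium wells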
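Luminescent ATP read-out (CellTiter-Glo, 10 min at room temperature) after 48 h compound exposure at 37 °C gave viability of IDH1-knockdown HT-1080 cells. Activity was normalised to DMSO and cell-free wells, then fitted as concentration-response curves.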
DT40 TDP1 CPT: growth inhibition of DT40 Tdp1-/-;hTDP1 cells with camptothecin (screen for TDP1 inhibitors); chicken DT40 Tdp1-/-;hTDP1 cells + 20 nM CPT, ATP luminescence, 48 h; Potency, µM (doses to about 46.2 µM), for the others: top-dose activity change, negative = growth inhibition, most hits filed as inhibitors; hit rate 12% among 420,000; AID 686979; note: potency is the fitted concentration of half-maximal effect; nearly all actives have a fitted effect of over 55% in size
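Cell growth measured by CellTiter-Glo luminescence after a minimum 48 h, 37 C compound exposure with 20 nM CPT in Tdp1-knockout DT40 cells stably expressing hTDP1, seeded 400/well; qHTS titration format.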
Starred values were filed as active, the others as inactive; [ ] = remark or other dose. Compounds with a hit are over-represented: about 19% of the library has one in this group of screens. Unless noted, calls come from the whole dose curve; as a rule, active = well fitted curve in the direction sought with a large enough effect; inconclusive = small, poorly fitted or top-dose-only effect, or another doubt; inactive = no such curve, though single readings can be large; an effect the other way counts as inactive or inconclusive. Unless noted, % is set by controls: 0 for no effect and ±100 for the full control effect.

What do the screens show for `N#CCCN1CCC(NC(=O)OCc2ccccc2)CCC1=O` (configuration not stated)?
TDP1 cell noCPT: -1.6%; HT1080-NT tox: 19.5%; IL1B secr inh: 40.4; HT1080 IDH1KD tx: 5.5%; DT40 TDP1 CPT: -0.7%

What do the screens show for `COc1ccc(NC(C)=O)cc1CNC(=O)COc1c(C)c(C)cc(C)c1C`?
TDP1 cell noCPT: inconclusive; HT1080-NT tox: -0.7%; IL1B secr inh: 19.7; HT1080 IDH1KD tx: -9.2%; DT40 TDP1 CPT: inconclusive

What do the screens show for `CC(=O)c1cccc(NC(=O)COc2cc3oc(=O)c(CC(C)O)c(C)c3cc2Cl)c1` (configuration not stated)?
TDP1 cell noCPT: 20.6µM*; HT1080-NT tox: 6.3%; IL1B secr inh: -0.9; HT1080 IDH1KD tx: 6.2%; DT40 TDP1 CPT: inconclusive

What do the screens show for `Cc1cc(C)c(OCCOCCn2c(-c3ccc(Cl)cc3)nc3ccccc3c2=O)c(C)c1`?
TDP1 cell noCPT: -12.4%; DT40 TDP1 CPT: inconclusive

Results for CC(=O)c1ccc(OCCCOc2cccc3cccnc23)cc1 ?
TDP1 cell noCPT: inconclusive; HT1080-NT tox: -4.2%; IL1B secr inh: -69.8*; HT1080 IDH1KD tx: -1.2%; DT40 TDP1 CPT: inconclusive

What do the screens show for `COc1cc(NC(=O)c2nn(C)c3c2COc2ccccc2-3)cc(OC)c1OC`?
TDP1 cell noCPT: 3.26µM*; DT40 TDP1 CPT: 4.61µM*

What do the screens show for `COc1ccc(CCN(Cc2cc3cc(C)c(C)cc3nc2Cl)C(=O)C2CC2)cc1`?
TDP1 cell noCPT: 20.6µM*; HT1080-NT tox: 4.9%; IL1B secr inh: 33.1; HT1080 IDH1KD tx: 8.0%; DT40 TDP1 CPT: 25.9µM*

How did COc1ccccc1OCCOCCOc1ccc(C)cc1Br do in these assays?
TDP1 cell noCPT: inconclusive; HT1080-NT tox: -5.4%; IL1B secr inh: 0.0; HT1080 IDH1KD tx: 12.1%; DT40 TDP1 CPT: inconclusive

Results for Cc1ccc(S(=O)(=O)N(Cc2cc3cccc(C)c3[nH]c2=O)c2ccccc2)cc1 ?
TDP1 cell noCPT: inconclusive; HT1080-NT tox: 2.0%; IL1B secr inh: 23.6; HT1080 IDH1KD tx: 4.2%; DT40 TDP1 CPT: inconclusive

What do the screens show for `COc1cccc(CN(C)C(=O)CNC(=O)c2cccs2)c1OC`?
TDP1 cell noCPT: -2.1%; HT1080-NT tox: 6.7%; IL1B secr inh: 3.5; HT1080 IDH1KD tx: 11.4%; DT40 TDP1 CPT: 4.2%

How did COc1cc(-c2cc(OC)c3c(C)oc(C)c3c(=O)c2)ccc1OC(=O)c1ccc(C)cc1 do in these assays?
TDP1 cell noCPT: 5.8µM*; DT40 TDP1 CPT: 5.17µM*

How did CCCCOCCCNC(=O)C[C@@H]1C[C@@]2(C(=O)OC)CCCCC=C2N(Cc2ccc3c(c2)OCO3)C1=O do in these assays?
TDP1 cell noCPT: inconclusive; HT1080-NT tox: 1.4%; IL1B secr inh: -12.6; HT1080 IDH1KD tx: -4.3%; DT40 TDP1 CPT: inconclusive

How did O=C(NC(=S)NNC(=O)[C@H]1C[C@@H]1c1ccccc1)c1ccc(F)cc1 do in these assays?
TDP1 cell noCPT: 13µM*; HT1080-NT tox: -26.3%; IL1B secr inh: 66.7; HT1080 IDH1KD tx: inconclusive; DT40 TDP1 CPT: 14.6µM*

Results for O=c1c2ccccc2c(C=NCc2ccccn2)c(O)n1-c1ccccc1Cl ?
TDP1 cell noCPT: -22.4%; HT1080-NT tox: -26.2%; IL1B secr inh: 1.2; HT1080 IDH1KD tx: -16.2%; DT40 TDP1 CPT: -3.4%

How did N#Cc1cn(Cc2ccncc2)c(=O)[nH]c1=O do in these assays?
TDP1 cell noCPT: -4.1%; HT1080-NT tox: -5.7%; IL1B secr inh: -2.1; HT1080 IDH1KD tx: 0.5%; DT40 TDP1 CPT: 5.4%

What do the screens show for `COc1ccc2c(c1)CCc1sc(NC(=O)c3ccc(Cl)cc3)nc1-2`?
TDP1 cell noCPT: 20.6µM*; DT40 TDP1 CPT: 18.4µM*

Results for Nc1[nH]c(C(=O)c2ccccc2)c(-c2ccc(F)cc2)c1C(=O)NCc1ccccc1 ?
TDP1 cell noCPT: -1.4%; HT1080-NT tox: 6.1%; IL1B secr inh: 0.0; HT1080 IDH1KD tx: 8.9%; DT40 TDP1 CPT: -0.5%

What do the screens show for `COc1ccc(OC)c(NC(=O)C2COc3ccccc3O2)c1` (configuration not stated)?
TDP1 cell noCPT: -20.1%; HT1080-NT tox: -0.8%; IL1B secr inh: -10.7; HT1080 IDH1KD tx: 2.0%; DT40 TDP1 CPT: -20.9%

What do the screens show for `O=c1[nH]c(=O)n([C@@H]2O[C@H](CO)[C@@H](O)[C@H]2O)cc1Br`?
TDP1 cell noCPT: -23.9%; DT40 TDP1 CPT: 3.5%

Results for CC1=C/C(=C/N(C)C)C(=O)O1 ?
TDP1 cell noCPT: inconclusive; HT1080-NT tox: -7.8%; IL1B secr inh: -1.0; HT1080 IDH1KD tx: -3.9%; DT40 TDP1 CPT: -19.4%

What do the screens show for `Cc1onc(-c2ccccc2Cl)c1C(=O)Nc1ccc(Cl)cn1`?
TDP1 cell noCPT: inconclusive; HT1080-NT tox: -1.4%; IL1B secr inh: -1.8; HT1080 IDH1KD tx: -2.6%; DT40 TDP1 CPT: inconclusive

How did COc1ccc(/C=C\c2nc(=O)c3ccccc3o2)cc1 do in these assays?
TDP1 cell noCPT: 7.31µM*; HT1080-NT tox: -0.8%; IL1B secr inh: -3.6; HT1080 IDH1KD tx: -2.4%; DT40 TDP1 CPT: inconclusive

How did Cc1ccnc(Nc2nc(-c3sc(C)nc3C)cs2)c1 do in these assays?
TDP1 cell noCPT: inconclusive; HT1080-NT tox: inconclusive; IL1B secr inh: -100.3*; HT1080 IDH1KD tx: inconclusive; DT40 TDP1 CPT: 14.6µM*

What do the screens show for `CC(C)C1(C)NC(c2ccc3c(c2)OCO3)=CC(c2ccccc2O)N1` (configuration not stated)?
TDP1 cell noCPT: 12.6µM*; DT40 TDP1 CPT: inconclusive

Results for Cc1nc2c(n1C1CCCCC1)C(=O)c1ccccc1C2=O ?
TDP1 cell noCPT: 14.6µM*; HT1080-NT tox: -1.0%; IL1B secr inh: 17.0; HT1080 IDH1KD tx: -4.8%; DT40 TDP1 CPT: 20.6µM*

What do the screens show for `COc1ccc(CN(Cc2cc3cccc(C)c3n3nnnc23)C(=O)N2CCOCC2)cc1`?
TDP1 cell noCPT: inconclusive; HT1080-NT tox: -0.1%; IL1B secr inh: 7.3; HT1080 IDH1KD tx: -0.4%; DT40 TDP1 CPT: 16.4µM*

What do the screens show for `O=C(O)COc1ccc(NC(=O)c2cccs2)cc1`?
TDP1 cell noCPT: -19.3%; HT1080-NT tox: -4.1%; IL1B secr inh: 10.5; HT1080 IDH1KD tx: -4.0%; DT40 TDP1 CPT: -12.4%
